Assay outcomes from PubChem BioAssay.
Most compounds without a hit are left out; they make up all but 4% or so of the library.
TWEAK-Fn14 inh: inhibitors of TWEAK-Fn14 signaling, primary screen, luciferase reporter cells, uHTS; TWEAK-stimulated Fn14 reporter cells, luciferase luminescence, 8 h; inhibition, % at 10 µM; actives 2% (n = 360,000); in the data active = inhibition above about 50%
CF NFkB block: inhibitors of PAF-induced NF-kB signaling, primary screen, cell-based, GFP fluorescence, uHTS | KKLEB NF-kB-GFP reporter, GFP fluorescence overnight | inhibition, % at 5 µM | actives 0.86% (n = 360,000) | AID 588850, 2011;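 active = at least 50% inhibition at 5 µM, scaled per plate between neutral and stimulator controls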;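 also: PAF is a Pseudomonas aeruginosa culture filtrate used as stimulus; plate controls were PAF-stimulated DMSO wells for no effect and unstimulated DMSO wells for full effect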
KKLEB tox: cytotoxicity in KKLEB CF airway cells, primary screen, cytotoxicity control for CF NF-kB inhibitor project, cell-based, uHTS, fluorescence assay plates. KKLEB CF airway cells viability, ATPlite luminescence, overnight; stronger effect = lower value; cells stimulated with P. aeruginosa culture filtrate. activity change (cytotoxicity), % at 5 µM. actives 0.36% (n = 360,000). AID 602141, 2011;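 active = corrected activity change at or below -50% at 5 µM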
TROY NFkB inh: inhibitors of TROY-driven NF-kB signaling, primary screen, Q293 LMP1-TROYcd cells, NF-kB luciferase, uHTS | Q293 LMP1-TROYcd NF-kB luciferase reporter, 4 h | AID 1347056, 2019 | actives 0.98% (n = 360,000) | inhibition, % at 10 µM;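 active = compounds whose plate-normalised and pattern-corrected inhibition of the luciferase reporter signal at the single screening dose is 50% or more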
Peg3 promoter: Peg3 promoter-driven luciferase inhibitors, primary screen, cell-based, HeLa, luciferase luminescence. HeLa PEG-Prom luciferase reporter, overnight. inhibition, % at 20 µM. actives 1.7% (n = 360,000). AID 588405, 2011;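 active = inhibition of at least 50% at 20 µM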
HIF-2a block: HIF-2a reporter inhibitors, primary screen, luminescence, 786-0 RCC cells; actives 0.72% (n = 360,000); inhibition, % at 18.8 µM; AID 624352, 2012; 786-0 RCC cells HIF-2a reporter, luciferase luminescence, overnight;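 active = inhibition of the luminescence signal of 40% or more relative to plate controls, in a single-dose primary screen at 18.75 µM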
CF NFkB conf: inhibitors of PAF-induced NF-kB signaling, retest, confirmation, cell-based, GFP fluorescence, single concentration; actives 64% (n = 1,300); shares compounds with CF NFkB block; KKLEB CF airway cells, overnight; inhibition, % at 5 µM; in the data active = inhibition above about 40%;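 also: stimulus PAF is a Pseudomonas aeruginosa filtrate and not platelet activating factor; plate controls were DMSO wells with stimulus for no effect and unstimulated DMSO wells for full effect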
An asterisk follows results filed as active; nt = no result shown.

SMILES	TWEAK-Fn14 inh	CF NFkB block	KKLEB tox	TROY NFkB inh	Peg3 promoter	HIF-2a block	CF NFkB conf
c1ccc(COC2COC3C(OCc4ccccc4)COC23)cc1 (centres undefined)	5.0	11.4	10.5	-11.8	-6.9	-9.5	nt
CCOC(=O)N1C(=O)[C@](c2ccc(Cl)cc2)(C(C)C)N1C(=O)OCC	34.1	51.0*	-5.7	-3.4	67.9*	25.9	8.9
COc1cccc(NC(=O)COc2ccc(C(=O)N3CCN(C)CC3)cc2)c1	6.4	6.9	1.1	1.0	-9.7	-12.3	nt
O=C(NC1CCN(S(=O)(=O)c2ccc(F)cc2)CC1)c1ccco1	-1.5	3.2	-2.6	3.4	3.1	-0.6	nt
CC(C)C[C@H]1CNC(=S)N1C[C@H]1CCCN1C[C@H](Cc1ccccc1)N1C[C@H](Cc2ccc(O)cc2)N(CC2CCCCC2)C1=S	27.0	65.1*	-22.5	-17.9	92.9*	-12.1	19.0
CCN(CC(=O)Nc1ccc(OC)cc1)C(=O)c1cc(-c2cccs2)nn1-c1ccccc1	21.9	54.5*	-11.1	13.2	49.9	10.1	51.2*
COc1ccccc1NC(=O)CSc1nc2sc(C)c(C)c2c(=O)n1C	36.5	21.0	-5.8	33.9	-19.8	4.2	nt
COCCN(C(=O)CSc1nnc(-c2ccccc2F)o1)c1c(N)n(Cc2ccccc2)c(=O)[nH]c1=O	-11.2	6.1	6.5	-12.8	2.6	-4.8	nt
O=C(NCc1ccccc1)C(c1ccccn1)N(C(=O)c1csnn1)c1ccccc1F (centres undefined)	1.4	9.1	1.8	-8.6	10.7	9.7	nt
O=c1cc(C(F)(F)F)[nH]c2c(C(F)(F)F)cccc12	61.1*	56.7*	-1.6	57.8*	23.7	-2.6	0.9
Cc1cc(C)c(C#N)c(SCC(=O)c2ccc(Cl)cc2Cl)n1	57.3*	71.6*	-5.1	41.5	60.0*	-15.8	67.2*
CCOc1ccc(OCCC(=O)N(CCC2=CCCCC2)c2c(N)n(Cc3ccccc3)c(=O)[nH]c2=O)cc1	8.2	0.4	1.6	16.8	29.4	18.1	nt
ON=C1c2ccccc2-c2ccccc21	13.6	62.3*	3.5	2.9	-76.9	-12.0	52.8*
C=CC[C@H](CC(=O)N(CCO)Cc1ccccc1)C(=O)N[C@H](COC(=O)[C@@H](CC=C)CC(=O)OC(C)(C)C)c1ccccc1	8.1	17.5	-1.7	8.8	24.9	17.8	nt
COc1cc(C(=O)Nc2nnc(-c3sccc3C)s2)cc(OC)c1OC	-7.5	53.6*	-45.2	-11.1	-1.0	-14.4	59.2*
O=C(CCl)N1c2ccccc2OCC1c1ccccc1 (centres undefined)	-20.8	-7.8	-3.4	-8.1	46.8	2.2	nt
COc1cc(O)cc2cc3c(c(O)c12)C(=O)CC(C)(O)O3 (centres undefined)	1.0	59.5*	3.9	12.7	-65.7	-13.8	52.3*
C=CCNC(=O)NC(=O)CN1C(=O)NC(c2ccccc2)(c2ccccc2)C1=O	12.7	-24.2	0.8	9.1	11.7	9.3	nt
CCCc1ccc(OC(=O)c2cccs2)cc1	-26.3	-3.3	-1.7	-10.5	-23.0	-3.1	nt
Cc1ccc(NC(=O)/C=C/c2ccco2)nc1	40.2	65.1*	-37.9	-35.4	-131.5	-150.6	73.3*
COc1cccc(/C=N/n2c(C3CCCCC3)n[nH]c2=S)c1	52.2*	60.4*	-12.0	31.5	18.0	7.2	76.8*
CCN(CC)CCNC(=O)c1ccc(NC(=O)C2CCN(c3ncnc4sc(C)c(C)c34)CC2)cc1	3.5	54.6*	-17.8	24.6	79.6*	28.3	56.0*
